Data on 24 compounds can be found in ChEMBL document CHEMBL3433997, “St. Jude Leishmania screening dataset” (2016).

A word on the inhibition: it is the change of the read-out against control, counted positive when it falls.

Molecules are shown by their SMILES.

This assay concerns the target Glucose transporter (Leishmania mexicana) (UniProt O61059). Nature of the assay: ST_JUDE_LEISH: Cytotoxicity at 2uM final concentration against transgenic Leishmania Mexicana promastigotes LmGT2 that are glucose transport deficient and complemented with the L. Mexicana glucose transporter 2. Activity is measured by DNA content using SYBR green in vitro. The assay is classed as functional.
`NC(=O)c1cc2nc(Nc3ccc(F)cc3)nc(NC3CCC3)c2[nH]1`: the inhibition is -0.6%.

Regarding `O[C@H]1[C@H](OCc2ccc(-c3ccccc3)cc2)CC[C@@H]1N1CCCCC1`, the inhibition is 8.6%.

For `COc1ccc(-c2nnc(Sc3ccc(C#N)c([N+](=O)[O-])c3)n2CCC(C)C)cc1`, the inhibition was -0.81%.

In the case of `CN(CCON1C(=N)N=C(N)NC1(C)C)c1ccccc1`, the inhibition turned out to be 0.35%.

`O=C(NCCCCCN1CCC(c2c[nH]c3ccccc23)CC1)Nc1ccc(Br)cc1`: the inhibition is -0.48%.

In the case of `COCCNCc1ccc(-c2ccc3c(Nc4ccc(F)cc4Cl)ccnc3c2)o1`, the inhibition was found to be 5.59%.

`COc1ccc(-c2cc(C(=O)N[C@@H](CC3CCCCC3)C(=O)NCCN3CCCCC3)ccc2O)cc1`: the inhibition was -0.35%.

For the compound `Cc1[nH]c(C)c(-c2ccc(OCCCc3ccccn3)cc2)c(=O)c1Br`, the inhibition came to 8.48%.

Consider `COc1cccc2c(NN=Cc3ccccc3F)ccnc12`, for which the inhibition worked out at 2.85%.

Regarding `CN(C)S(=O)(=O)c1ccc(N2C(=O)C3C(C2=O)C2(c4ccccc4)C(=O)C3(c3ccccc3)C(c3ccccc3)=C2c2ccccc2)cc1` (centres undefined), the inhibition was -2.57%.

In the case of `CN1CCN(CC(=O)Nc2cccc(-c3cccc(-c4nc5ccccc5[nH]4)c3)c2)CC1`, the inhibition was -3.47%.

As to `COc1cccc(CN2CCCN(Cc3cccc(NC(=O)c4cc5ccccc5s4)c3)CC2)c1`, the inhibition was found to be 5.23%.

Regarding `CC12CN3CC(C)(CN(C1)C3c1cc(Br)ccc1O)C2O` (centres undefined), the inhibition amounted to 4.22%.

Take `CCN(CC)CCN(Cc1ccc(-c2ccc(C(F)(F)F)cc2)cc1)C(=O)Cn1cc(Cc2cnn(C)c2)c(=O)nc1/C=C/c1ccc(F)cc1`: the inhibition turned out to be 2.56%.

`Cc1cc(NCCc2ccccc2)nc(NC(=N)Nc2cccc(Cl)c2)n1`: the inhibition is 0.63%.

On to `COc1ccc(OCC(=O)Nc2nc(-c3ccc(OC)cc3)c(C)s2)cc1`, for which the inhibition was -1.09%.

On to `CCCCCCSc1nnc(COc2cccc3ccccc23)n1-c1ccc(OC)cc1`, for which the inhibition amounted to 10.3%.

In the case of `O=C(CSc1cccc[n+]1[O-])c1ccc(Cc2ncc(C(F)(F)F)cc2Cl)s1`, the inhibition is 10.7%.

Turning to `Nc1nc2ccc(S(=O)(=O)Nc3ccc(C(=O)N[C@@H](CCC(=O)O)C(=O)O)c(F)c3)cc2c(=O)[nH]1`, the inhibition is 1.53%.

Consider `CCn1ccc2c3c(N)nc(N)nc3ccc21`, for which the inhibition was -1.34%.

With `Cc1cc(NCCCCCCN)nc(Nc2ccc(Cl)cc2)n1`, the inhibition was -0.67%.

With `O=C(Nc1ccc(I)cc1)N1CCc2sccc2C1CN1CCCCC1` (centres undefined), the inhibition was 10.5%.

As for `CCc1ccc(CN2CCC(C(=O)Nc3ccc(-c4nc5ccccc5[nH]4)cc3)CC2)o1`, the inhibition turned out to be 25.7%.

For `O=S(=O)(c1ccccc1Cl)N1CCCCC(c2ccc(C(F)(F)F)cc2)=N1`, the inhibition was -2.05%.
